High-throughput results as filed in PubChem.
The list is not random: actives were taken first. Their share in the collection is about 3.7%.
Nrf2 activator – activates Nrf2 signaling; AREc32 ARE-luciferase reporter (MCF7-derived line), luminescence, 24 h; Potency, µM (series often up to 46.1 µM), without a hit: at the highest dose activation, actives largely listed as activators; 410,000 tested, 0.31% active; AID 624171; note: % of control where 0% means no effect; nearly all actives have a fitted effect of over 65% in size
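Luciferase luminescence (Steady-Glo, 30 min at room temperature) served as the read-out of ARE activation in AREc32 cells treated with compounds for 24 hr at 37 deg C.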
A549 tox – counter-screen for Nrf2 inhibitors: cytotoxicity in A549 cells; Potency, µM (series often up to 46 µM), for inactives: at the highest dose activity change, negative = cytotoxicity, most hits filed as inhibitors; AID 504648; 390,000 tested, 0.16% active; A549 ARE-Fluc cells, CellTiter-Fluor viability, 18-24 h; note: % is set by controls: 0 for no effect and ±100 for the full control effect
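Cytotoxicity counterscreen: CellTiter-Fluor fluorescence was measured in A549 ARE_Fluc cells after 18-24 h of compound exposure in a concentration series. The subsequent BugLite luminescent read reports ARE-luciferase activity.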
Nrf2 block – blocks Nrf2 signaling. A549 ARE-Fluc reporter, luciferase luminescence, 18-24 h. Potency, µM (series often up to 46 µM), without a hit: at the top dose activity change, negative = inhibition, usual class: inhibitors. 360,000 tested, 2.1% active. AID 504444; note: % is set by controls: 0 for no effect and ±100 for the full control effect; nearly all actives have a fitted effect of over 60% in size
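Quantitative HTS in A549 cells stably bearing an antioxidant response element-firefly luciferase construct. Inhibition of Nrf2-driven transcription was scored by luminescence after 18-24 h of compound exposure at 37 °C.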
ELG1 DNA repair – blocks ELG1-dependent DNA repair in HEK293T cells; HEK293T ELG1-luciferase reporter, luminescence, 16 h; DNA damage induced by 5-fluorouridine; Potency, µM (top dose mostly 46.1 µM), without a hit: at the highest dose activity change, negative = inhibition, most hits filed as inhibitors; 330,000 tested, 2.3% active; note: % is set by controls: 0 for no effect and ±100 for the full control effect; nearly all actives have a fitted effect of over 55% in size
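Cells (2,000 per well) received 5-fluorouridine plus test compound or DMSO and were incubated 16 hr at 37 °C, 5% CO2. Luciferase activity was read by luminescence 30 min after ONE-Glo addition; signal suppression marked inhibition of damage-induced ELG1 function.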
ELG1 FLuc counter – luciferase inhibition in cell-free luciferin readout for ELG1 hits; shares compounds with ELG1 DNA repair; cell-free firefly luciferase luminescence counter-screen, ViewLux; Potency, µM (titrated, usually from 46.1 µM), for the others: at the highest dose activity change, negative = inhibition, actives largely listed as inhibitors; 350 tested, 3% active; AID 624247; note: % is set by controls: 0 for no effect and ±100 for the full control effect
ELG1 Luc conf – inhibits ELG1-dependent DNA repair in HEK293T cells, confirmed; shares compounds with ELG1 DNA repair; 670 tested, 68% active; Potency, µM (top dose mostly 46.1 µM), for inactives: top-dose activity change, negative = inhibition, most hits filed as inhibitors; AID 624248; HEK293T ELG1-luciferase levels, luminescence; cells co-treated with 5-fluorouridine; note: % is set by controls: 0 for no effect and ±100 for the full control effect; nearly all actives have a fitted effect of over 55% in size
ELG1 MMS Luc – inhibits ELG1-dependent repair under MMS stimulation in HEK293T cells; 670 tested, 53% active; Potency, µM (top dose mostly 46.1 µM), for inactives: at the top dose activity change, negative = inhibition, hits mostly inhibitors; shares compounds with ELG1 DNA repair; AID 624249; HEK293T luciferase-tagged ELG1 level, MMS stimulated; note: % is set by controls: 0 for no effect and ±100 for the full control effect; nearly all actives have a fitted effect of over 60% in size
ELG1 5FU viab – confirmation of ELG1 repair inhibitors: viability with 5FU; shares compounds with ELG1 DNA repair; Potency, µM (top dose mostly 46.1 µM), for the others: top-dose activity change, negative = viability loss, usual class: cytotoxic; cell viability with 5-FU, ELG1-dependent repair; AID 624250; 670 tested, under 10 active;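 note: ELG1-luc HEK293T cells cotreated with 5-fluorouridine at 10 µM final; viability measured 16 h after compound addition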
ELG1 MMS cell – confirmation of ELG1 repair inhibitors: viability with MMS; shares compounds with ELG1 DNA repair; Potency, µM (highest dose often 46.1 µM), inactives show at the top dose activity change, negative = viability loss, usual class: cytotoxic; Cell viability with MMS, ELG1-dependent DNA repair; AID 624251; 670 tested, 33% active;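 note: ELG1-luc HEK293T cells co-treated with 10 µM MMS; viability read 16 h after compound addition; % is set by controls: 0 for no effect and ±100 for the full control effect; nearly all actives have a fitted effect of over 60% in size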
ELG1 unstim viab – affects unstimulated cell viability, ELG1 hit counter-screen; cell viability counter-screen, unstimulated, luminescence; shares compounds with ELG1 DNA repair; Potency, µM (doses to about 45.9 µM), for inactives: top-dose activity change, negative = loss of viability, actives largely listed as cytotoxic; 900 tested, 8% active;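 note: compound exposure lasted 16 hours before reading; % is set by controls: 0 for no effect and ±100 for the full control effect; nearly all actives have a fitted effect of over 55% in size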
FLuc enzyme – inhibits purified firefly luciferase, counter-screen for ELG1 hits; shares compounds with ELG1 DNA repair; purified firefly luciferase, luminescence counter-screen; Potency, µM (doses to about 57.5 µM), for the others: top-dose activity, negative = inhibition, actives largely listed as inhibitors; 350 tested, 10% active; AID 624253; note: % is set by controls: 0 for no effect and ±100 for the full control effect
Numbers without * were called inactive; u = inconclusive; x = no result given; [ ] = remark or other dose. Calls come from the whole dose curve; as a rule, active = well fitted curve in the direction sought with a large enough effect; inconclusive = small, poorly fitted or top-dose-only effect, or another doubt; inactive = no such curve, though single readings can be large; an effect the other way counts as inactive or inconclusive. Potency is the fitted concentration of half-maximal effect.

SMILES | Nrf2 activator | A549 tox | Nrf2 block | ELG1 DNA repair | ELG1 Luc conf | ELG1 MMS Luc | ELG1 5FU viab | ELG1 MMS cell | ELG1 unstim viab | others
CS[C@@H]1SC[C@H]2C(=O)N(C)C(C(C)C)C(=O)OC[C@@H](NC(=O)c3cnc4ccccc4n3)C(=O)N[C@@H](C)C(=O)N(C)[C@H]1C(=O)N(C)C(C(C)C)C(=O)OC[C@@H](NC(=O)c1cnc3ccccc3n1)C(=O)N[C@@H](C)C(=O)N2C (some centres not stated) | x | x | x | x | 0.14µM* | 0.056µM* | 17% | 0.2µM* | -4% | ELG1 FLuc counter=u;FLuc enzyme=2%
CCC(=O)N1CCc2cc(Br)cc(S(=O)(=O)N3CCC(C(=O)NCCCOC(C)C)CC3)c21 | 6% | 15% | -1% | 1.6µM* | 7.9µM* | 15% | u | 4% | -2%
Cc1ccc(-c2cc(-c3ccc(C)o3)nc(N)c2C#N)cc1 | u | 2% | 27% | u | x | x | x | x | x
COc1ccc(-c2noc(C3CCCN(C(=O)CCc4ccccc4)C3)n2)cc1 (configuration not stated) | 0% | -7% | u | u | x | x | x | x | x
COc1cc2c(C(=O)NCc3ccc4c(c3)OCO4)cn(CC(C)C)c(=O)c2cc1OC | 0% | -8% | u | u | x | x | x | x | x
CCOc1ccc(NC(=O)CN(C)C(=O)c2cn(-c3ccc(C)cc3)nc2-c2cccc(OC)c2)cc1OCC | 0% | -10% | -26% | x | x | x | x | x | x
COCCN1C(=O)CCC1(C)c1nnnn1-c1ccc2c(c1)OCCO2 (configuration not stated) | 0% | x | x | x | x | x | x | x | x
COc1cccc(/C=C/c2cnc3ccccc3n2)c1OC | x | x | x | x | x | x | x | x | -16% | ELG1 FLuc counter=-23%;FLuc enzyme=0.33µM*
COc1ccccc1CCNC(=O)C(=O)NCC1CCCN1S(=O)(=O)c1ccccc1 (configuration not stated) | 2% | -3% | -18% | 4.1µM* | 14µM* | 16µM* | -3% | u | 22µM*
Cc1ccc(-n2c(O)c(C=NC3CCS(=O)(=O)C3)c3ccccc3c2=O)c(C)c1 (configuration not stated) | 0% | -10% | -11% | 0% | x | x | x | x | x
Cc1cccc(N2CCN(C3=NC(=O)/C(=C\c4cn[nH]c4-c4ccccc4)S3)CC2)c1 | 0% | -1% | -1% | 2.3µM* | 1.4µM* | 11µM* | u | u | u | ELG1 FLuc counter=19%;FLuc enzyme=-2%
COc1ccc(C(=O)N(Cc2ccccc2)Cc2ccccc2)c(O)c1 | x | -3% | u | x | x | x | x | x | x
S=C(NCCCc1cnc[nH]1)NCCCN(CCc1ccc(Cl)cc1)c1ccc(Br)cn1 | x | 24% | 15% | x | x | x | x | x | x
Cc1cc(NC(=O)c2ccco2)cc(-c2nc3cc(Cl)ccc3o2)c1O | u | -1% | u | x | x | x | x | x | x
Cc1c(CC(=O)N2CCN(C(=O)C3COc4ccccc4O3)CC2)c(=O)oc2c(C)c(O)ccc12 (configuration not stated) | 0% | 8% | u | 0.58µM* | 4µM* | u | u | -2% | u | ELG1 FLuc counter=-14%;FLuc enzyme=-4%
COc1ccc(NC(=O)c2c(N)no[n+]2[O-])cc1 | 9% | u | u | 4.6µM* | 14% | 5% | 0% | -6% | -4%
CC(=O)N1CCN(c2ccc([N+](=O)[O-])cc2)CC1 | 2% | -13% | 0% | -5% | x | x | x | x | x
Cc1ccc(-c2[nH]ncc2/C=N/n2c(COc3ccccc3)nc3ccccc3c2=O)cc1 | 10% | -6% | u | 5.2µM* | 3.2µM* | 20µM* | u | 28µM* | 16µM* | ELG1 FLuc counter=-11%;FLuc enzyme=u
CN(C)c1ccc(/C=N/NC(=O)CN2CCCCC2)cc1Br | 0% | 7% | 2% | -19% | x | x | x | x | x
COc1cccc(-n2cc(C(=O)NCc3ccccc3OC)c3ccccc3c2=O)c1 | 5% | 6% | u | x | x | x | x | x | x
Cc1cc(C)c(C#N)c(SCC(=O)Nc2cc(C)on2)n1 | 10% | 16% | 12% | u | x | x | x | x | -4%
CC(C)(C)NC(=O)C1Cc2ccccc2CN1S(=O)(=O)c1ccc(F)cc1 (configuration not stated) | 3% | -10% | 3% | 5% | x | x | x | x | x
COc1ccc(CCn2cnc3c([nH]c4ccccc43)c2=O)cc1 | 0% | 4% | 17% | -2% | x | x | x | x | x
CC(C)c1ccc(OCC(=O)NCC(c2ccc(Cl)cc2)N2CCOCC2)cc1 (configuration not stated) | 5% | 14% | -26% | x | x | x | x | x | x
CC(C)C(=O)NC(c1ccccc1)c1cc([N+](=O)[O-])c2cccnc2c1O (configuration not stated) | -1% | -20% | u | u | x | x | x | x | x
SMILES | Nrf2 activator | A549 tox | Nrf2 block | ELG1 DNA repair | ELG1 Luc conf | ELG1 MMS Luc | ELG1 5FU viab | ELG1 MMS cell | ELG1 unstim viab | others
COc1cc(C(=O)Nc2ccccc2NC(=O)c2cc(OC)c(OC)c(OC)c2)cc(OC)c1OC | 2% | -2% | u | 3.3µM* | 3.1µM* | 0% | u | 10% | u
CC(=O)c1cc(F)ccc1OCC(=O)Nc1ccc2c(c1)OCO2 | 0% | 12% | 23% | u | x | x | x | x | -9%
Cc1c(OCc2ccc([N+](=O)[O-])cc2)ccc2c3c(c(=O)oc12)CCC3 | 1% | 4% | u | u | x | x | x | x | 1%
CC[C@@]1(C(=O)OC)N[C@H](CN(C)C(=O)c2ccc(C)cc2)[C@@H]2C(=O)N(Cc3ccccc3)C(=O)[C@@H]21 | 0% | -2% | -10% | -6% | x | x | x | x | x
O=C1CC(N2CCN(c3ccccn3)CC2)C(=O)N1CC(c1ccccc1)c1ccccc1 (configuration not stated) | 2% | -10% | u | 4.1µM* | 28µM* | u | -8% | u | u
Cc1ccc(-c2csc(NC(=O)c3cccc(S(=O)(=O)N4CCN(C)CC4)c3)n2)cc1 | 3% | -6% | -19% | u | x | x | x | x | x
